Pf Dd2 inh: inhibitors of Plasmodium falciparum Dd2 growth | P. falciparum Dd2 growth, SYBR Green, 72 h | Potency, µM (highest dose often 28.9 µM), most hits filed as inhibitors | hit rate 4.3% among 120,000 | AID 1347417; active = well fitted inhibition curve with a large enough effect; note: nearly all actives have a fitted effect of over 65% in size
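Infected erythrocytes (Dd2, 0.3% parasitemia, 2.5% hematocrit final) are added to compound in RPMI-1640/Albumax II medium, grown 72 h at 37C in low oxygen, then lysed with saponin/Triton-X containing SYBR Green and read by fluorescence.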
Of the large screens only hits and unclear results are named; the others gave an inactive call. The sample as a whole holds a higher share of hits than the screen did.

O=C(CC1CCN(C(=O)C2CCCC2)C1)N1CCOCC1 (stereo unspecified)	none
CCOC(=O)CCNC(=O)N1CCC(N2C(=O)C3(CCCC3)C2c2scnc2C)CC1 (stereo unspecified)	none
COC[C@@H]1CN(Cc2cc(F)c(F)c(F)c2)C[C@H]1C(N)=O	none
Cc1cc2ncc(C(=O)NCC(F)F)cn2n1	none
COCCNC(=O)CN1CN(c2ccccc2)C2(CCN(C(=O)C3CCCCC3)CC2)C1=O	none
CCc1cc(N2CCOCC(O)(CN3CCCC3)C2)nc(N2CCCC2)n1 (stereo unspecified)	Pf Dd2 inh 5.6µM
Cc1ccc(CN2C[C@H]3CN(Cc4ccc(OC(F)(F)F)cc4)CCN3C2=O)cc1	none
O=C(NC1CCCN(c2cc(-c3ccc(F)cc3)[nH]n2)C1)c1cccc(Br)c1 (stereo unspecified)	none
COc1ccc(-c2cc3ccc(O)c(CN4CCN(C)CC4)c3oc2=O)cc1OC	Pf Dd2 inh 11µM
Cc1ccc(CNC(=O)c2nnn(Cc3ccc(F)cc3)c2N)cc1	Pf Dd2 inh 3.2µM
CCN(Cc1ccccc1)S(=O)(=O)c1ccc(F)c(C(=O)Nc2cc(C)ccc2OC)c1	none
CC(=O)N1CCC2(CC1)OC(=O)C(C)=C2C(=O)Nc1ccccc1C(F)(F)F	none
COC(=O)c1c(-c2ccc(Cl)cc2)noc1N1CCN(c2ccc(C(C)=O)cc2)CC1	none
COC(=O)c1cccc(-c2nc(C3CC(=O)N(c4ccc(Cl)cc4)C3)no2)c1 (stereo unspecified)	none
N#Cc1cccc(C(=O)N2CCCN(S(=O)(=O)c3ccccc3)CCC(=O)NCC2)c1	none
CS(=O)(=O)N[C@H]1[C@H](O)[C@H](O)C[C@@H]1c1ccccc1	none
CCN(C)C(=O)CCc1c(C)nn(-c2ccccc2)c1Oc1ccccc1F	none
COC[C@@H]1CN(c2ncccn2)C[C@H]1C(=O)NCc1ccccn1	none
Cc1cc(F)ccc1OC1CN(Cc2ccc(C#N)cc2)C1	none
COCCN1CC(CNC(=O)c2cc(Cl)c(C)c(Cl)c2)CC1=O (stereo unspecified)	none
Cc1cnc(C)n1C1CCN(C(=O)CCn2cccn2)CC1	none
COC[C@H]1NC(=O)CC[C@H]1C(=O)Nc1ccc2c(c1)OCCO2	none
Cc1cnc(CCNC(=O)Nc2ccc3c(c2)OCCO3)n1C1CCC1	Pf Dd2 inh 5µM
Cc1ccc(-c2noc([C@@H]3Cc4nc[nH]c4CN3C(=O)CCC(=O)O)n2)cc1	none
O=C(CN1CCOCC1)N1CCC(c2cc(N3CCCC3)ncn2)CC1	none
O=C(C[C@@H]1O[C@H](CNC(=O)Nc2ccccc2)[C@@H](O)[C@H]1O)NCc1cccnc1	none
Cc1cnc(CCNC(=O)c2n[nH]c(=O)c3ccccc23)n1C1CCCCC1	Pf Dd2 inh 7.9µM
O=C(NCc1ccccc1F)N1C[C@@H](CN2CCCCC2)[C@@H](CO)C1	none
O=[S+]1([O-])NCC2(CCN(CC3CCCC3)C2)Oc2ncccc21 (stereo unspecified)	Pf Dd2 inh 13µM
CCNC(=O)CCc1c(C)nn(-c2cccc(C)c2)c1Oc1ccccc1C	none
O=C(c1ccccc1)N1Cc2[nH]cnc2C[C@H]1c1nc(-c2ccc(Cl)cc2)no1	none
Cc1ccc(C(=O)NCCOc2nonc2C)cc1N1CCNC1=O	none
COc1ccc(OC)c(S(=O)(=O)NC[C@H]2C[C@@H]3CCN2C[C@@H]3c2cc(-c3ccc4ccccc4c3)nn2C)c1	none
Cn1ncc(N2CCN(CC3(O)CCCNC3)CC2)cc1=O (stereo unspecified)	none
COCCCNC(=O)C1c2ccccc2C(=O)N(C2CCCCC2)C12CCCCC2 (stereo unspecified)	none
COc1ccc(CCNC(=O)C(=O)Nc2ccc(C)c(C)c2)cc1	none
COc1ccccc1CC(=O)N1CC[C@@H](NC(=O)c2cnccn2)[C@H](O)C1	none
O=C(CC1CCCCN(Cc2ccccc2)C1=O)Nc1ccc(F)cc1F (stereo unspecified)	none
COc1ccc(C(=O)N[C@H]2C[C@@H](Cc3cc(CN(C)C)on3)C2(C)C)cc1	none
CCn1c(NCc2ccc(OC)c(OC)c2)nc2ccccc21	none
Cc1ccc(C(=O)N2CCN(C3CCN(CCc4ccccc4)C3=O)CC2)cc1F (stereo unspecified)	Pf Dd2 inh 10µM
CCN1CCN(CCNC(=O)[C@H]2CCC[C@H]2NC(=O)c2ccncc2)CC1	none
CCN(CC)C1CCOC2(CCN(C(=O)C3CC3)CC2)C1 (stereo unspecified)	none
O=C(CN1CC2CC(C1)[C@H]1CCCC(=O)N1C2)Nc1ccc(N2CCOCC2)cc1 (stereo partly specified)	none
CCn1ncc(C(=O)N2CCCn3ccnc3C2c2cnn(C)c2)c1C (stereo unspecified)	none
Cc1noc(-c2cn(C3CCN(C(=O)c4cccc(Br)c4)CC3)nn2)n1	none
COc1ccc(-c2[nH]c3ccccc3c2SCCNC(=O)c2ccc(S(=O)(=O)N(C)C)cc2)cc1	Pf Dd2 inh 7.94µM
CCC(C)NC(=O)N1CC(n2cc(C(=O)NCc3ccncc3)nn2)C1 (stereo unspecified)	none
CCN(CC)CCCNC(=O)c1nn(-c2ccc(OC)cc2)c(=O)c2c1c1ccccc1n2C	none
COc1ccc(-c2nnc([C@H]3CCN(C(=O)c4ccc(OC)c(OC)c4)C3)o2)cc1	none
COc1ccc(C(=O)N2CCCCCC2c2nc(-c3cccnc3)no2)cc1 (stereo unspecified)	none
COc1cccc(NC(=O)Cn2c(=O)n(-c3ccc(Cl)cc3)c(=O)c3sc4ccccc4c32)c1	Pf Dd2 inh 11µM
O=C(NCc1cccnc1Oc1ccccc1)c1ccccn1	none
O=C(CN1C(=O)CNC1=O)N1CCCC(Nc2ccc3c(c2)OCO3)C1 (stereo unspecified)	none
O=C([C@H]1C[C@@H](F)CN1S(=O)(=O)c1ccc(Cl)cc1)N1CCOCC1	none
CCn1c(CO)nnc1C1CC(NC(=O)Cc2c(C)[nH]c(=O)[nH]c2=O)C1 (stereo unspecified)	none
COc1ccc(-n2nc(C(=O)N(C)c3cccc(C(F)(F)F)c3)c3c4ccccc4n(C)c3c2=O)cc1	none
COc1ccc(CN2CC(Oc3ccc(F)cc3C)C2)cc1	Pf Dd2 inh 11.2µM
Cc1cccc(-c2noc([C@@H]3Cc4nc[nH]c4CN3C(=O)CC(C)(C)CC(=O)O)n2)c1	none
COc1ccc(C(=O)N2CCC3(CC2)N(c2ccccc2)C(=O)CS3(=O)=O)cc1	none
COc1cc(NC(=O)CSc2nc(-c3ccc(C(C)C)cc3)no2)cc(OC)c1	Pf Dd2 inh 0.708µM
Cn1nc(-c2ccc3ccccc3c2)cc1[C@H]1CN2CC[C@H]1C[C@@H]2CNC(=O)NCc1ccccc1	Pf Dd2 inh 7.94µM
O=C(CC1CCCCN(Cc2ccccc2)C1=O)N1CCN(c2ccc(F)cc2)CC1 (stereo unspecified)	Pf Dd2 inh 11.2µM
COCC1(CNC(=O)c2cccc(OC)c2)C[C@@H](O)[C@@H](O)C1 (stereo partly specified)	none
CCN(C(=O)c1nn(-c2ccc(OC)c(Cl)c2)c(=O)c2c1c1ccccc1n2C)c1cc(OC)ccc1OC	Pf Dd2 inh 7.9µM
COc1cccc(C(=O)N2C(C(=O)NCC(C)C)COC23CCN(C(=O)c2ccccc2F)CC3)c1 (stereo unspecified)	none
Cc1cc(-c2cccc(OC(C)C)c2)cnc1-n1cnnc1	none

Compound activity as filed in PubChem BioAssay.
